# Measurements as given in PubChem BioAssay (EPA / NIEHS).
# Several values for one entry are separate records, joined by “and”; a condition that tells them apart may be missing. Equal entries are not always repeated. The source holds several records for some structures; these can differ, active in one and inactive in another. Activity calls are given as the source filed them. Rule for the calls: active = hit-call score of the fitted dose curve at least 0.9, where 1 is the maximum; inactive = score below 0.9.
# Read-out: Monocyte Chemoattractant Protein-1 (MCP1), CCL2 (gene 6347)
# Assay: BSK_hDFCGF_MCP1: BioMAP Diversity Plus: hDFCGF Assay for Monocyte Chemoattractant Protein-1 (MCP1) Biomarker Activity (AID 2284285)
# Settings: primary human foreskin fibroblasts
# Description: BSK_hDFCGF is a cell-based, multiplexed-readout assay that uses foreskin fibroblast, a human skin primary cell, with measurements taken at 24 hours after chemical dosing in a 96-well plate.BSK_hDFCGF_MCP1 is an assay component measured in the BSK_hDFCGF assay. It measures MCP-1 antibody related to regulation of gene expression using ELISA technology.Data from the assay component BSK_hDFCGF_MCP1 was analyzed at the endpoint, BSK_hDFCGF_MCP1, in the positive analysis fitting direction relative to DMSO as the negative control and baseline of activity. Using a type of binding reporter, gain or loss-of-signal activity can be used to understand protein changes. To generalize the intended target to other relatable targets, this assay endpoint is annotated to the 'cytokine' intended target family, where the subfamily is 'chemotactic factor'.
# The levels of cell surface (or secreted, indicated by the prefix "s") biomarker endpoints were measured by ELISA. Overt cytotoxicity to cells in confluent adherent cultures (all systems other than the BT system) was assessed by measuring total protein levels using sulforhodamine B (SRB) staining in parallel cultures at the time of biomarker measurements, indicated as SRB endpoints. For proliferation assays for adherent cell types, individual cell types are cultured at sub-confluence and relative cell numbers quantified by SRB staining at time points optimized for each system (48 h: 3C and CASM3C systems; 72 h: BT and HDF3CGF systems; 96 h: SAg system). SRB was performed by staining cells with 0.1% SRB after fixation with 10% TCA and reading wells at 560 nm.Viability and proliferation of PBMC (T cells) was quantified by Alamar Blue reduction for the SAg and BT systems. For PBMC viability (referred to as PBMC Cytotoxicity within the assay endpoint names), cells were plated (75,000/well in a 96-well plate) and then chemical samples added for 1 h before addition of activators, SEB and TSST-1 (20 ng/mL final concentration each). Cells were incubated for 90 h. Then, Alamar Blue (20 uL/well) (Invitrogen, Cat DAL1100) was added for 6 h, and the plates were read with a fluorescence microplate reader at 546/580 nm (excitation/emission). For PBMC proliferation, cells were plated and activated as above but incubated for only 16 h prior to addition of Alamar Blue. Plates were read after 6 h.
Structure (SMILES),outcome,AC50
O=S(=O)(OCCOC(F)(F)F)C(F)(F)F,inactive,–
C=CC(F)(F)C(F)(F)C(F)(F)C(F)(F)C(F)(F)C(F)(F)C(F)(F)C(F)(F)C=C,inactive,–
OCC(F)(F)C(F)(F)C(F)(F)C(F)(F)C(F)(F)C(F)(F)F,inactive,23 µM (active)
CCO[Si](CCC(F)(F)C(F)(F)C(F)(F)C(F)(F)C(F)(F)C(F)(F)F)(OCC)OCC,inactive,–
O=C(O)C(F)(OC(F)(F)C(F)(OC(F)(F)C(F)(F)C(F)(F)F)C(F)(F)F)C(F)(F)F (stereo not given),inactive,–
Cc1ccc(S(=O)(=O)OCC(F)(F)C(F)(F)C(F)(F)C(F)(F)C(F)(F)C(F)F)cc1,–,6.75 µM (active) and 3.49 µM (active)
FC(F)(Br)C(F)(F)C(F)(F)C(F)(F)C(F)(F)C(F)(F)Br,inactive,–
O=C(CC(=O)C(F)(F)C(F)(F)F)C(F)(F)F,inactive,–
FC(F)(F)C(F)(F)C(F)(F)C(F)(F)C(F)(F)CCI,inactive,–
O=C(O)C(F)(OC(F)(F)C(F)(OC(F)(F)C(F)(OC(F)(F)C(F)(F)C(F)(F)F)C(F)(F)F)C(F)(F)F)C(F)(F)F (stereo not given),inactive,–
O=C(O)C(F)(F)C(F)(F)C(F)(F)C(F)(F)C(F)(F)C(F)(F)C(F)(F)C(F)(F)C(F)(F)C(F)(F)C(F)(F)C(F)(F)C(F)(F)F,inactive,–
FC(F)(F)C(F)(F)C(F)(F)C(F)(F)C(F)(F)C(F)(F)C(F)(F)I,inactive,–
CCCCCCOC(=O)c1ccccc1O,–,18.2 µM (active) and 22.9 µM (active)
O=C(O)C(F)(F)C(F)(F)C(F)F,inactive,–
O=P(O)(O)OCCC(F)(F)C(F)(F)C(F)(F)C(F)(F)C(F)(F)C(F)(F)F,inactive,–
N=C(N)C(F)(F)C(F)(F)C(F)(F)C(F)(F)C(F)(F)C(F)(F)C(F)(F)F,inactive,43.8 µM (active)
OCCCC(F)(F)C(F)(F)C(F)(F)F,inactive,–
C=C(C)C(=O)OCCC(F)(F)C(F)(F)C(F)(F)C(F)(F)C(F)(C(F)(F)F)C(F)(F)F,inactive,–

Structure (SMILES),outcome,AC50
FC(F)(F)C(F)(F)C(F)(F)C(F)(F)C(F)(F)C(F)(F)C(F)(F)C(F)(F)CCS,inactive,1.2 µM (active)
C=CC(F)(F)C(F)(F)C(F)(F)C(F)(F)C(F)(F)C(F)(F)C(F)(F)C(F)(F)F,inactive,–
FC(F)(F)C(F)(F)C(F)(F)C(F)(F)C(F)(F)C(F)(F)CC1CO1 (stereo not given),inactive,–
O=C(O)C=C(C(F)(F)F)C(F)(F)F,inactive,2.31 µM (active)
FC(F)(F)C(F)(F)C(F)(F)CI,inactive,–
NC(=O)C(F)(F)C(F)(F)C(F)(F)C(F)(F)F,inactive,–
O=C(O)C(F)(F)C(F)(F)OC(F)(F)F,inactive,–
FC(F)(F)C(F)(F)C(F)(F)C(F)(F)C(F)(F)C(F)(F)C(F)(F)C(F)(F)F,inactive,–
O=C(Cl)C(F)(F)C(F)(F)C(F)(F)C(F)(F)C(F)(F)C(F)(F)C(F)(F)C(F)(F)F,inactive,49.5 µM (active) and 46.4 µM (active)
O=C(O)C(F)(F)C(F)(F)C(F)(F)C(F)(F)F,inactive,–
FC1CC(F)(F)C(F)(F)C1(F)F (stereo not given),inactive,–
O=C(O)C(F)(F)C(F)(F)C(F)(F)C(F)(F)C(F)(F)C(F)(F)C(F)(F)C(F)(F)C(F)(F)C(F)F,–,23.4 µM (active) and 42 µM (active)
CCCCCCCCC(F)(F)C(F)(F)C(F)(F)C(F)(F)C(F)(F)C(F)(F)F,inactive,–
C=CC(=O)OCC(F)(F)C(F)(F)C(F)(F)C(F)(F)C(F)(F)C(F)(F)C(F)(F)F,inactive,–
O=C(O)C(F)(F)C(F)(F)C(F)(F)C(F)(F)C(F)(F)C(F)(F)C(F)(F)C(F)(F)C(F)(F)C(F)(F)C(F)(F)C(F)(F)F,inactive,–
COC(=O)CCC(F)(F)C(F)(F)C(F)(F)C(F)(F)F,inactive,–
OCC(F)(F)C(F)(F)C(F)(F)C(F)F,inactive,–
